Screens as filed in PubChem.
PTHR1 ag = PTHR1 (human) receptor agonism; HEK293 GP2 PTHR1 cells, GloSensor cAMP luminescence, 1 h; Potency, µM (series often up to 115 µM), without a hit: at the highest dose activation, usual class: activators; 410,000 tested, 0.075% active; also: potency is read from the fitted curve at half-maximal effect; nearly all actives have a fitted effect of over 55% in size
Target sequence (Q03431 whole entry, looked up): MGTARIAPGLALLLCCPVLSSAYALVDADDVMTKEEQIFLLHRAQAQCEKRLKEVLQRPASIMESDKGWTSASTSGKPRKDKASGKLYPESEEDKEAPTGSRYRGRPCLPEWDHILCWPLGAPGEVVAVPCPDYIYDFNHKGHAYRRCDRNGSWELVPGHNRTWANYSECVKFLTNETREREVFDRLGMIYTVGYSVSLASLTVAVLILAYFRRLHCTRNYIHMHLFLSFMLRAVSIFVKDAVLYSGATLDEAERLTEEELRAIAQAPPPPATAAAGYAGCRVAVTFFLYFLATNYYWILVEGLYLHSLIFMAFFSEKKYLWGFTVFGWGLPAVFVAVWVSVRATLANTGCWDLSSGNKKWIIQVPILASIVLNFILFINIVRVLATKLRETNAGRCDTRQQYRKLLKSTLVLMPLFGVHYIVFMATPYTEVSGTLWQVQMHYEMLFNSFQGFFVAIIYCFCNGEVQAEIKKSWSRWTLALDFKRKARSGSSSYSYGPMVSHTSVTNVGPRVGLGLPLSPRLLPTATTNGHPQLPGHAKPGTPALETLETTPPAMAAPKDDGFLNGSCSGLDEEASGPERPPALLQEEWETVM
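HEK-293-derived GP2 cells expressing PTHR1 and a GloSensor cAMP reporter, 3,000/well, plated overnight, given luciferin plus IBMX (each 0.5 mM as added) for 1 h at 37 °C, then compound for 1 h at 37 °C. Luminescence was read after 15 min at room temperature.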
LDHA block = inhibitors of human lactate dehydrogenase A; 480,000 tested, 0.15% active; AID 1347041; P00338; activity change, % (values are at about 110 or 230 µM); purified LDHA, NADH/diaphorase-resazurin fluorescence; active compounds read low; in the data active = activity change below about -30%; inconclusive = mostly about -25% to -30%;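 also: plate controls were DMSO wells for no effect and wells without enzyme for full effect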
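LDH5 2 nM; NADH 0.06 mM, pyruvate 0.2 mM; 200 mM Tris pH 7.4, EDTA, Tween-20; 5 min RT. Detection: diaphorase 0.133 mg/mL + resazurin 37 µM, fluorescence ex540/em590 at 0 and 20 min; normalized to enzyme-free and DMSO wells.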
FUS yeast rescue = FUS proteinopathy suppression in yeast; Potency, µM (top dose mostly 76.6 µM), most hits filed as activators; 390,000 tested, 0.24% active; S. cerevisiae FUS-expressing, growth rescue, OD600, 24 h;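 also: potency is read from the fitted curve at half-maximal effect; plate controls were DMSO vehicle for no effect and reference control for full effect; nearly all actives have a fitted effect of over 55% in size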
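Steps: raffinose overnight preculture; dilution to OD 0.005 in 2% galactose minimal medium; compound addition (concentration series); 24hr at 30C, 99% humidity; absorbance read at 600 nm.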
TDP43 rescue = inhibitors of TDP-43 toxicity in yeast; TDP-43 expressing yeast growth rescue, BacTiter-Glo, 24 h; Potency, µM (titrated, usually from 46.1 µM), for the others: at the top dose growth rescue (activation), most hits filed as activators; 410,000 tested, 1.8% active; AID 652104; also: potency is read from the fitted curve at half-maximal effect; % of control where 0% means no effect; nearly all actives have a fitted effect of over 50% in size
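Growth rescue of TDP-43-toxic yeast measured as ATP luminescence (BacTiter-Glo). Cells grown to mid-log in raffinose, induced in galactose at OD600=0.02, exposed to compound 24 hr at 30 deg C.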
Abeta yeast res = restores growth of yeast expressing A-beta42 peptide. yeast expressing A-beta42, growth rescue, OD600, 48 h; response scale: 0% DMSO, 100% iron-clioquinol control. Potency, µM (highest dose often 46.1 µM), actives largely listed as activators. 410,000 tested, 0.063% active. AID 1347071; also: potency is read from the fitted curve at half-maximal effect; nearly all actives have a fitted effect of over 55% in size
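Yeast A-beta toxicity model in growth medium with pinned compounds, 48 h at 30 C; growth read as absorbance at 600 nm. Normalized to FeCl3/clioquinol equimolar mix (positive) and DMSO (negative).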
aSyn yeast inh = rescues yeast growth from alpha-synuclein toxicity; Yeast expressing alpha-synuclein, growth rescue, BacTiter-Glo, 24 h; Potency, µM (doses to about 46.1 µM), without a hit: at the highest dose growth rescue (activation), hits mostly activators; 370,000 tested, 0.14% active; also: potency is read from the fitted curve at half-maximal effect; % of control where 0% means no effect; nearly all actives have a fitted effect of over 65% in size
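Screening used galactose-induced yeast with toxic alpha-synuclein levels, exposed to compound for 24 hr at 30 deg C. Cell growth, read with BacTiter-Glo luminescence, gave the measured signal.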
* marks the source's active call; other numbers are inactive results; i = inactive; ? = inconclusive; · = no result given; ! = not confirmed by another sample; [ ] = another dose, or the depositor's remark. The list is not random: actives were taken first. Their share in the collection is about 1.9%. Unless noted, calls follow the shape of the dose curve; as a rule, active = well fitted curve in the direction sought with a large enough effect; inconclusive = small, poorly fitted or top-dose-only effect, or another doubt; inactive = no such curve, though single readings can be large; an effect the other way counts as inactive or inconclusive.

SMILES | PTHR1 ag | LDHA block | FUS yeast rescue | TDP43 rescue | Abeta yeast res | aSyn yeast inh
O=C(CCSCc1cccc(Cl)c1)NCCc1ccc(Cl)cc1 | -20% | 4 | i | 11µM*! | i | 2%
COc1ccc(C=NNc2ccc(S(=O)(=O)Nc3ccccc3C(=O)O)cc2[N+](=O)[O-])c(OC)c1 | -11% | -71* | i | 4% | i | 1%
CCCOc1ccc(N2C(=O)CC(N3CCN(c4ccccc4OC)CC3)C2=O)cc1 (stereo not given) | i | 3 | i | 25µM* | i | ?
CC(=O)Nc1ccc(OCc2cc(=O)n3ccsc3n2)cc1 | · | -4 | · | · | · | ·
CCOC(=O)/C(C(=O)Nc1ccccc1Cl)=C1/NC(C)(C)Cc2ccccc21 | i | -1 | i | -5% | i | 19%
COc1cnc(-c2ccccn2)nc1Sc1ccc(F)cc1 | -1% | -14 | i | -19% | 10µM* | 9%
CCn1ncc(Cl)c1C(=O)NC(=S)Nc1ccccc1Br | i | -13 | i | 5.6µM* | i | -26%
S=c1nc(C2CCCCC2)n(-c2ccccc2)[nH]1 | -8% | -4 | i | 3% | 13µM* | -4%
NC(=S)N/N=C1/CCCCC1c1ccccn1 (stereo not given) | · | 3 | · | · | · | ·
COc1ccc(/C=C/c2nc3ccccc3n2Cc2ccccc2OC)cc1 | -35% | -8 | i | ? | i | -12%
COc1ccc(C2CC(=O)NC3=C2C(=O)CC(C)(C)C3)cc1 (stereo not given) | · | 2 | · | · | · | ·
Cc1cc(C)n2[nH]c(=O)c(N=Nc3ccccc3)c2n1 | i | -2 | i | 8% | i | 4%
Oc1c(N=NC(=S)Nc2ccccc2F)c2ccccc2n1Cc1ccccc1Cl | -12% | -4 | i | ? | i | 4%
CCCOc1cc(C)c(S(=O)(=O)NCc2cccs2)cc1C | -44% | 2 | i | 20µM* | i | 10µM*
CC(C)(Oc1ccc(Cl)cc1)C(=O)NNC(=O)c1ccc(Br)o1 | -2% | -1 | i | 14µM* | i | 2%
Cc1ccccc1/[N+]([O-])=C/c1ccccc1 | · | 30 | · | · | · | ·
CCN1C(=O)COc2ccc(-c3nc(NC(=O)c4cccs4)sc3C)cc21 | · | 3 | · | · | · | ·
Cc1ccc(-c2nnn(CC(=O)N(CC3CCCO3)C(C(=O)NC3CCCC3)c3ccc(F)cc3)n2)o1 (stereo not given) | i | -5 | i | 7% | i | 1%
CCOC(=O)/C=C/C(=O)Nc1ccc(Oc2ccccc2)cc1 | -12% | -8 | i | 18µM* | i | -17%
Nc1nc2ccc(OC(F)(F)F)cc2s1 | -3% | -2 | i | 13µM* | i | ·
CC1(C(=O)NS(=O)(=O)Cc2ccccc2)CCN1C(=O)c1ccc(C2CCCCC2)cc1 (stereo not given) | i | -3 | i | 20µM* | i | -46%
CCCOc1ccccc1C(N)C(=O)OCC (stereo not given) | · | 0 | · | · | · | ·
COc1cc(OC)cc(C(=O)N2CCCc3ccccc32)c1 | -7%[57.5 µM] | 0 | i | 4% | i | 10%
O=C(c1cc([N+](=O)[O-])ccc1Cl)N1CCN(c2ccccc2)CC1 | -3% | -6 | i | 7.9µM* | i | 5%
CN(C)c1nc(Nc2ccc(Cl)cc2)nc(OCC#N)n1 | -33% | -4 | i | 11µM* | i | 0%
SMILES | PTHR1 ag | LDHA block | FUS yeast rescue | TDP43 rescue | Abeta yeast res | aSyn yeast inh
CCN(CC)C(=S)SCC(=O)Nc1cccc(C(F)(F)F)c1 | -58% | -6 | i | 13µM* | i | 11%
COc1ccc(CN2CCN(CCSc3ccc(C)cc3)CC2)c(OC)c1OC | -28% | -37* | i | 4% | i | 6%
CC(C)NC(=O)NC(=O)COC(=O)c1ccc(OC(F)(F)F)cc1 | i | -4 | · | ? | 10µM* | 6%
CCCCC(=O)Nc1ccc(C(=O)NNC(=O)c2ccc(C)c(Br)c2)cc1 | -5% | -47* | i | 8% | i | 9%
Cc1cc(OCc2cc(C(=O)N(C)C(C)c3ccccn3)no2)cc(C)c1Cl (stereo not given) | -22% | 1 | ? | 22µM* | ? | 2%
CN(Cc1ccccc1)C(=O)c1ccc2c(c1)N(Cc1ccccc1F)C(=O)c1ccccc1S2(=O)=O | -43% | -9 | 32µM* | 1% | i | ·
CCOc1ccc(Cl)cc1-c1cc(C(=O)NCc2ccccc2OC)[nH]n1 | -16% | -7 | ? | 18µM* | i | ?
COC(=O)c1ccn[nH]1 | · | 4 | · | · | · | ·
COc1ccccc1C(=O)Oc1ccc(Cl)cc1C(=O)/C=C/c1ccc(F)cc1 | · | 8 | · | · | · | ·
CS(=O)(=O)N1CCN(C2Cc3ccccc3C2)CC1 | i | -11 | i | -10% | i | -3%
O=c1cc(CNc2ccc(Br)cc2)nc2sccn12 | -4% | -4 | · | 20µM* | i | ?
COc1ccccc1NC(=O)CSc1nncn1-c1ccccc1 | i | -3 | i | 6% | i | 4%
COc1cc(CN(C)c2ncnc3sccc23)ccc1OC(F)F | -38% | -1 | i | 18µM* | i | 2%
O=C1Nc2ccc(Br)cc2/C1=C/C1CC=CCC1 (stereo not given) | -95% | 0 | i | 20µM* | i | -77%
O=C1c2ccccc2C(=O)N1C1C=CC=CC=C1 | i | 11 | i | 25µM* | i | ?
O=C(CSc1ccc(-c2cccs2)nn1)N1CCCCCC1 | i | -1 | · | 18µM* | ? | 0%
CCn1cc(C(c2ccccc2)C(C(C)=O)[N+](=O)[O-])c2ccccc21 (stereo not given) | -65% | 2 | i | -1% | i | 8%
CCCCOc1ccc(CNC(=O)CCCN2C(=O)CSc3c2c(C)nn3-c2ccccc2)cc1 | -21% | 1 | ? | 28µM* | i | ·
COc1nc2ccccc2nc1N1CCC(C(=O)Nc2ccc(C)c(C)c2)CC1 | · | -9 | · | · | · | ·
CCc1ccc(OCC(=O)NNC(=S)NC(=O)C2CCCCC2)c(Br)c1 | -11% | -9 | i | 18µM* | 7.9µM* | 7.1µM*
COc1cccc(Cc2nc3ccccc3nc2SCC(=O)N2CCN(c3ccccc3)CC2)c1 | i | -14 | i | 19% | i | ·
